# Screening data (PubChem BioAssay)
# G9a inh: qHTS Assay for Inhibitors of Histone Lysine Methyltransferase G9a | AID 504332, 2011 | 8.8% of 350,000 active | G9a H3K9 monomethylation, AlphaScreen, 2 h | Potency, µM (titrated, usually from 102 µM), usual class: inhibitors; also: nearly all actives have a fitted effect of over 75% in size
#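 Using a bead-based AlphaScreen, monomethylated H3K9 product from 2 h room-temperature reactions (G9a 20 nM, peptide 500 nM, SAM 20 uM) was detected with 0.5 ug/mL rabbit anti-H3K9me1 antibody.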
# JMJD2A Tudor: qHTS Assay for Inhibitors of JMJD2A-Tudor Domain; AlphaScreen JMJD2A-Tudor / H3K4me3 peptide binding; Potency, µM (doses to about 114 µM), most hits filed as inhibitors; 4.4% of 390,000 active; AID 504339, 2011; also: nearly all actives have a fitted effect of over 50% in size
# 12-LOX inh: Primary qHTS assay for inhibitors of human arachidonate 12S-lipoxygenase (ALOX12): Round 2; Polyunsaturated fatty acid lipoxygenase ALOX12 (Homo sapiens), P18054; purified 12hLO, xylenol orange hydroperoxide absorbance; Potency, µM (titrated, usually from 108 µM), actives largely listed as inhibitors; 1.1% of 580,000 active; AID 1671190, 2021
#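 Purified human 12hLO at 150 nM in 25 mM Hepes, 0.01% Triton X-100, pH 7.0, preincubated 15 min at room temperature with compound. Reaction started with 40 uM arachidonic acid, 30 min at room temperature. Hydroperoxide measured by Fe-xylenol orange, 573/405 nm absorbance ratio.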
# BAZ2B block: qHTS Assay for Inhibitors of BAZ2B | Bromodomain adjacent to zinc finger domain protein 2B (Homo sapiens), Q9UIF8 | AlphaScreen BAZ2B-H3K14Ac peptide displacement | Potency, µM (doses to about 114 µM), actives largely listed as inhibitors | 4.4% of 360,000 active; also: nearly all actives have a fitted effect of over 60% in size
#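 AlphaScreen displacement of biotin-H3(5-23)K14Ac peptide (50 nM final) from BAZ2B (50 nM final) in PBS pH 7.4, 0.01% Tween-20; complex preformed 30 min RT, then compounds (top 110 uM) 30 min RT, beads 20 min dark.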
# HP1b chromo inh: HTS for Inhibitors of HP1-beta Chromodomain Interactions with Methylated Histone Tails; AID 540317, 2011; Potency, µM (top dose mostly 114 µM), usual class: inhibitors; AlphaScreen HP1-beta / biotin-H3K9me3 peptide binding; Chromobox protein homolog 1 (Homo sapiens), P83916; 0.56% of 390,000 active; also: nearly all actives have a fitted effect of over 70% in size
#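 Compound inhibition of the preformed complex between 50 nM HP1-beta and 50 nM biotinylated H3K9me3 peptide was read by AlphaScreen. Buffer was PBS pH 7.4 with 0.01% Tween-20. Incubations ran 30 min at room temperature, with 10 ug/mL donor/acceptor beads.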
# PLK1 PBD inh: qHTS for Inhibitors of PLK1-PDB (polo-like kinase 1 - polo-box domain): Primary Screen | Potency, µM, usual class: inhibitors | 2.8% of 360,000 active | Plk1 PBD binding of FITC phosphopeptide, fluorescence polarization; also: series mostly up to about 57 µM; nearly all actives have a fitted effect of over 65% in size
# A number is an active result; 0 = inactive; ? = inconclusive; - = not tested or not shown; ! = a repeat was not active; [ ] = dose if it differs, or a comment. Hits are enriched below; roughly 9% of the tested compounds scored in any of these assays. Calls follow the shape of the dose curve; as a rule, active = well fitted curve in the direction sought with a large enough effect; inconclusive = small, poorly fitted or top-dose-only effect, or another doubt; inactive = no such curve, though single readings can be large; an effect the other way counts as inactive or inconclusive.
SMILES,G9a inh,JMJD2A Tudor,12-LOX inh,BAZ2B block,HP1b chromo inh,PLK1 PBD inh
CCN(/N=C/c1ccc(Cl)cc1)c1cc(=O)n(C)c(=O)[nH]1,0,40µM,0,0,0,0
Cc1nn(Cc2ccccc2)c(C)c1NC(=O)CCCn1nc([N+](=O)[O-])c(Cl)c1C,0,40µM,0,0,0,0
Cc1ccc2c(c1)/C(=N/N1C(=O)c3ccccc3C1=O)C(=O)N2,0,0,0,0,0,0
COc1cc(OCc2ccccc2)ccc1CN1C[C@@H]2CCN[C@@H]2C1,-,-,0,-,-,-
CCOc1ccccc1NC(=S)N1CCN(c2ccc(OC)cc2)CC1,?,?,?,?,0,0
O=C(C1CCC1)N1CCC(n2cc(-c3nc(-c4ccccc4)no3)nn2)CC1,-,-,0,-,-,-
COCCCN1C(=O)C(O)=C(C(C)=O)C1c1ccccn1 (stereo not given),?,79µM,?,0,0,0
CCOC(=O)c1c(-c2ccc3ccccc3c2)csc1NC(=O)CCCC(=O)O,?,0,?,0,0,24µM
CS(=O)(=O)Cc1ccc(C(=O)NNC(=O)c2cc(-c3ccccc3)n[nH]2)cc1,-,0,0,-,0,0
Cc1ccc(OCCCCN2CCc3ccccc3C2)c(C)c1,0[0.501 µM],0,0,0,0,0
Nc1[nH]nc2nc(N3CCCC3)nc(-c3ccccc3)c12,0,0,0,0,0,0
O=C(NC(Cc1ccccc1)C(=O)Oc1ccc2c(C(F)(F)F)cc(=O)oc2c1)OCc1ccccc1 (stereo not given),0,0,-,0,0,0
CC(=O)c1cc2c(cc1NC(=O)CCn1cnnn1)OCO2,40µM,0,0,0,0,0
O=C(COc1ccc(F)cc1Br)N1CCN(c2ncccn2)CC1,0,0,0,0,0,0
Cc1c(C(=O)Nc2ccc3c4c(cccc24)CC3)cccc1[N+](=O)[O-],0,0,0,0,0,27µM
Cc1ccc(-c2cc3c(=O)n(CCNC(=O)Cc4ccccc4Cl)ccn3n2)c(C)c1,-,-,0,-,-,-
Cc1ccc(N=Cc2ccc(N(C)C)cc2)cc1,0,0,0,0,0,0
CC[n+]1ccc(C)c2cc(SC(F)(F)F)ccc21,7.9µM,0,-,0,0,0
Cc1[nH]c2ccc(-c3nnc(SCC(=O)NCc4ccco4)n3Cc3ccccc3)cc2c1C,39.8µM,56.2µM,0,56.2µM,0,0
CCc1cc(-c2[nH]ncc2-c2ccc3c(c2)OCO3)c(O)cc1O,?,32µM,?,32µM,?,0
CC1CN(C(=O)c2ccc(Cl)c(S(=O)(=O)NCc3ccco3)c2)CC(C)O1 (stereo not given),0[12.7 µM],0,0,0,0,0
Cc1nc(Nc2ccccc2Cl)sc1C(=O)Nc1ccccc1,28.2µM,0,0,?,0,0
COc1cc(OC)cc(C(=O)N2CCN(Cc3ccccc3C(F)(F)F)CC2)c1,7.9µM,1.6µM,?,35µM,?,0
COC(=O)c1ccc(Cl)c(S(=O)(=O)N2CCCC2)c1,?,0,0,0,0,0
CC1CCCCN1S(=O)(=O)c1ccc2[nH]c(=O)cc(C(=O)NCCCN3CCCCCC3)c2c1 (stereo not given),79µM,0,0,0,0,0
SMILES,G9a inh,JMJD2A Tudor,12-LOX inh,BAZ2B block,HP1b chromo inh,PLK1 PBD inh
CC(Nc1ccc(F)cc1)=[N+](C)CCNS(=O)(=O)c1ccc(Cl)cc1,22µM,20µM,?,50µM,?,?
COCCCNCCC(CCC(C)C)c1ccc2c(c1)OCO2 (stereo not given),?,20µM,?,?,?,0
CS(=O)(=O)c1ccc(O[C@H]2COCCN(c3nc4ccccc4s3)C2)cc1,-,-,0,-,-,-
Cc1ccc(C2=Nc3ccccc3N(C(=O)c3ccccc3)C(C)C2)cc1 (stereo not given),0,?,0,0,?,29.9µM
Cc1cc(NS(=O)(=O)c2ccc(NC(=O)/C=C/c3ccccc3)cc2)nc(C)n1,-,0,0,-,0,0
O=c1nc(NC2CCCC2)ccn1Cc1cccc(Br)c1,0[12.7 µM],0,0,0,0,0
COC(=O)C(Cc1cncn1COCc1ccccc1)NC(=O)OC(C)(C)C (stereo not given),28µM,?,0,79µM,0,0
C=CCc1cc(Cl)ccc1OCCOCCNC(C)(C)C,25µM,14µM,?,50µM,0,0
CCN(Cc1ccccc1)C(=O)CC1C(=O)NCCN1CCc1ccccc1 (stereo not given),-,-,0,-,-,-
COc1cc(NC(=O)c2ccco2)c(C(=O)OCC(=O)Nc2ncc(Cl)cc2Cl)cc1OC,0,0,0,0,0,0
CCN(Cc1ccccc1)S(=O)(=O)c1ccc(C(=O)N(CCCN(C)C)c2nc3cc(C)cc(C)c3s2)cc1,25µM,?,?,?,?,0
O=C(Cn1c(NCCCO)nc2ccccc21)c1ccc(Cl)cc1Cl,79.4µM,0,0,0,0,0
CCCCCCCCCCCCCCCC(=O)OC(CO)CO,-,-,0,-,-,-
N#CC1=C(S)N(c2ccc(F)cc2)C(c2cccs2)NC1=O (stereo not given),16µM,0,?,0,0,0
CC(C)C(=O)Nc1sc2c(c1C(N)=O)CCN(Cc1ccccc1)C2,71µM,0,0,0,0,0
CCCCCc1cc(=O)oc2c(C(CCN3CCCC(C)C3)c3ccc(OC)cc3)c(OC)cc(OC)c12 (stereo not given),?,?,?,?,0,0
COc1ccc(CNC(=O)C[C@@H]2CCNC[C@@H]2Cc2cc(-c3ccc(C(C)(C)C)cc3)on2)cc1,-,-,17.8µM,-,-,-
Cc1cc(O)c(C(=O)/C=C/c2cccc([N+](=O)[O-])c2)c(=O)o1,13µM,?,?,?,0,?
COc1ccccc1-c1nnc(SC/C(O)=C(\C#N)c2nc3ccccc3[nH]2)n1C1CCCCC1,32µM,89µM,0,0,?,?
COc1ccc(N=Cc2c(O)[nH]c3ccccc23)cc1,0,0,0,0,0,0
O=C(COC(=O)Cc1c(Cl)cccc1Cl)Nc1ccc2[nH]c(=O)[nH]c2c1,50µM,0,?,0,0,0
O=C(Nc1nncs1)c1ccc(Br)c(S(=O)(=O)N2CCCC2)c1,?,0,0,0,0,0
O=S(=O)(c1ccc(F)cc1)N1CCCC1,0[0.501 µM],0,0,0,0,0
O=C(NCc1ccco1)C(=O)NCc1ccccc1Cl,0,0,0,0,0,0
